Measurements as given in PubChem BioAssay AID1159580 (chemical genetic matrix, 2015).
Out of some 5,500 compounds screened, about 2,000 (36%) were called active. Another 18% or so got no clear call; they are omitted. No stated cut-off is given here; in the data, active means normalized growth mostly below about 0.91 (no sharp cut-off); inconclusive means no clear call, values can overlap the other calls; inactive means mostly above about 0.92. Some of the results follow.

Test: chemical genetic growth profiling, strain panel (AID 1159580);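 further: tested at 20 µM; growth read once vehicle control cultures reached saturation at 30 °C; 1 = growth at the plate median or of vehicle wells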
Settings: growth OD
[1] = S. cerevisiae deletion strains, locus YAL013W, strain DEP1, stronger effect = lower value
[2] = S. cerevisiae deletion strains, locus YDR150W, strain NUM1, stronger effect = lower value
[3] = S. cerevisiae deletion strains, locus YJR075W, strain HOC1, stronger effect = lower value
[4] = S. cerevisiae deletion strains, locus YNL153C, strain GIM3, stronger effect = lower value
[5] = S. cerevisiae deletion strains, locus YNL322C, strain KRE1, stronger effect = lower value
[6] = S. cerevisiae deletion strains, locus YPL055C, strain LGE1, stronger effect = lower value
[7] = S. cerevisiae deletion strains, locus YPL241C, strain CIN2, stronger effect = lower value

Measured: normalized growth

C=CC1CN2CCC1CC2C(OC(C)=O)c1ccnc2ccc(OC)cc12 (stereo not drawn)
inactive: [1] 1.01 | S. cerevisiae deletion strains, locus YBR229C, strain ROT2, stronger effect = lower value 0.993 | S. cerevisiae deletion strains, locus YDL101C, strain DUN1, stronger effect = lower value 1 | [2] 1.02 | S. cerevisiae deletion strains, locus YEL061C, strain CIN8, stronger effect = lower value 0.957 | S. cerevisiae deletion strains, locus YGR078C, strain PAC10, stronger effect = lower value 1 | S. cerevisiae deletion strains, locus YHR030C, strain SLT2, stronger effect = lower value 1.06 | S. cerevisiae deletion strains, locus YHR087W, strain rtc3, stronger effect = lower value 0.95 | S. cerevisiae deletion strains, locus YJL187C, strain SWE1, stronger effect = lower value 1.01 | S. cerevisiae deletion strains, locus YJR043C, strain POL32, stronger effect = lower value 1 | [3] 0.997 | S. cerevisiae deletion strains, locus YKL190W, strain CNB1, stronger effect = lower value 0.982 | S. cerevisiae deletion strains, locus YLR039C, strain RIC1, stronger effect = lower value 1.06 | S. cerevisiae deletion strains, locus YLR058C, strain SHM2 (second series), stronger effect = lower value 1 | S. cerevisiae deletion strains, locus YLR085C, strain ARP6, stronger effect = lower value 0.975 | S. cerevisiae deletion strains, locus YLR262C, strain YPT6, stronger effect = lower value 1.06 | S. cerevisiae deletion strains, locus YML094W, strain GIM5, stronger effect = lower value 0.997 | S. cerevisiae deletion strains, locus YMR219W, strain ESC1, stronger effect = lower value 1 | S. cerevisiae deletion strains, locus YMR263W, strain SAP30, stronger effect = lower value 0.984 | S. cerevisiae deletion strains, locus YMR307W, strain GAS1, stronger effect = lower value 0.916 | [4] 1.02 | S. cerevisiae deletion strains, locus YNL298W, strain CLA4 (second series), stronger effect = lower value 0.967 | [5] 1 | S. cerevisiae deletion strains, locus YNR030W, strain Alg12, stronger effect = lower value 0.998 | [6] 0.999 | [7] 1 | S. cerevisiae deletion strains, locus YPR135W, strain CTF4, stronger effect = lower value 1 | S. cerevisiae strains, strain wild type, stronger effect = lower value 0.974

CNCCC(Oc1ccccc1OC)c1ccccc1 (stereo not drawn)
inactive: [1] 0.996 | S. cerevisiae deletion strains, locus YAL040C, strain CLN3, stronger effect = lower value 1.01 | S. cerevisiae deletion strains, locus YCL061C, strain MRC1 (second series), stronger effect = lower value 1 | [2] 1.01 | S. cerevisiae deletion strains, locus YDR363W, strain ESC2, stronger effect = lower value 1 | S. cerevisiae deletion strains, locus YER002W, strain NOP16, stronger effect = lower value 1 | [3] 1.01 | [4] 1.03 | S. cerevisiae deletion strains, locus YNL175C, strain NOP13, stronger effect = lower value 1 | S. cerevisiae deletion strains, locus YNL197C, strain WHI3, stronger effect = lower value 1.01 | S. cerevisiae deletion strains, locus YNL224C, strain SQS1, stronger effect = lower value 1.01 | [5] 1 | S. cerevisiae deletion strains, locus YOR083W, strain WHI5 (second series), stronger effect = lower value 1.03 | [6] 1.02 | [7] 0.996
